Tau ThT inhib: tau fibrillization inhibition (ThT binding); P10636; recombinant tau K18 P301L, heparin-induced fibrillization, ThT fluorescence; Potency, µM (series often up to 57.4 µM), inactives show top-dose activity, negative = inhibition, hits mostly inhibitors; 2.1% of 270,000 active; AID 1460; further: nearly all actives have a fitted effect of over 55% in size
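Fibril formation assay: tau K18 P301L at 15 uM with trace Alexa 594 label, heparin inducer 20 uM, pH 7 sodium acetate buffer, 37 C for 6 hr; endpoint ThT signal.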
Tau fluor cs: counter-screen for tau fibril formation inhibitors. tau K18 P301L Alexa594 fluorescence, heparin fibrillization. Potency, µM (series often up to 57.7 µM), for the others: at the top dose activity change, negative = decrease. 0.93% of 280,000 active; further: nearly all actives have a fitted effect of over 55% in size
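Human tau K18 P301L (15 uM unlabeled, 0.24 uM Alexa 594-labeled) in 100 mM sodium acetate pH 7 with 20 uM heparin, 6 hr at 37 C. ThT 30 uM added, 1 hr ambient; Alexa 594 FP and total fluorescence read at 555/632 nm.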
TR SRC2 fluor cs: counter-screen for TRb-SRC2 inhibitors: fluorescence interference | TRb/SRC2 Texas Red total fluorescence interference | 0.29% of 280,000 active | Potency, µM (doses to about 106 µM), for inactives: top-dose fluorescence change, negative = quenching; active means well fitted curve in either direction with a large enough effect; inconclusive means small, poorly fitted or top-dose-only effect
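Human TRβ ligand-binding domain (0.6 uM) and Texas Red SRC2 peptide (20 nM) in Tris buffer with 1 uM T3 and 5% DMSO were incubated with pinned compound for 5 hr at ambient temperature. Total fluorescence was computed as S + 2P (555/632 nm).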
TRb-SRC2 inh: disrupts binding of human TR beta to SRC2; P10828; TRbeta-SRC2 peptide binding, fluorescence polarization; receptor liganded with 1 µM T3; Potency, µM (series often up to 106 µM), for inactives: at the highest dose activity change, negative = inhibition, usual class: inhibitors; 0.065% of 280,000 active; AID 1469;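 further: plate controls were bound peptide for no effect and peptide without receptor for full effect; nearly all actives have a fitted effect of over 50% in size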
Target sequence (P10828 whole entry, looked up): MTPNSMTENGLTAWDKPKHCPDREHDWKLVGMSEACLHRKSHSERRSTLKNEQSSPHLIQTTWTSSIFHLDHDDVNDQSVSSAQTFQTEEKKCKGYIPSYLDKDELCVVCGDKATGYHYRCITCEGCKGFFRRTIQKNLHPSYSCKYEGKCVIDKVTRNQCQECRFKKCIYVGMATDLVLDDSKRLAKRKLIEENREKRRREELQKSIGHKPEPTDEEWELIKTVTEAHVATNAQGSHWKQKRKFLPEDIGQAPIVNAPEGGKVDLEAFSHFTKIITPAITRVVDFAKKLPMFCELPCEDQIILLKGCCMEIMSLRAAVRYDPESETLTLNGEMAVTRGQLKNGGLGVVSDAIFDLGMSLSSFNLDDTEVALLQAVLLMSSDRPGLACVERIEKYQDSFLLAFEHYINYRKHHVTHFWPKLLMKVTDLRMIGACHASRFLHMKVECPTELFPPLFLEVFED
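Polarization signal, normalized between peptide-alone and full complex controls, measured compound effects on T3-liganded human TRb LBD (0.6 uM) binding 20 nM Texas Red SRC2 peptide after 5 hr.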
Tau fibril FP: tau fibrillization inhibition (FP); Potency, µM (highest dose often 57.7 µM), for the others: top-dose activity, negative = inhibition, actives largely listed as inhibitors; P10636; 0.39% of 280,000 active; K18 P301L tau heparin fibrillization, Alexa594 FP, 6 h; further: nearly all actives have a fitted effect of over 55% in size
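Human tau K18 […] P301L fragment, 15 uM unlabeled plus 0.24 uM Alexa 594-labeled tau (final), with compound and 20 uM heparin in 100 mM sodium acetate pH 7; 6 hr at 37 C, then Alexa 594 FP read.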
Numbers without * were called inactive; [ ] = remark or other dose. This is a sample that favours compounds with a hit; in the whole collection about 3% have one here. Unless noted, the call rests on the fitted dose curve; in most records, active means well fitted curve in the direction sought with a large enough effect; inconclusive means small, poorly fitted or top-dose-only effect, or another doubt; inactive means no such curve, though single readings can be large; an effect the other way counts as inactive or inconclusive. Unless noted, on the % scale 0 is the no-effect control and ±100 the full control effect; potency means the concentration at half of the fitted maximal effect.

What do the screens show for `Cc1cc(=O)oc2cc(OCC(=O)N/N=C/c3cc([N+](=O)[O-])ccc3O)ccc12`?
Tau ThT inhib: 3.55µM*; Tau fluor cs: -19.3%; TR SRC2 fluor cs: -1.7%; TRb-SRC2 inh: -4.2%; Tau fibril FP: -7.4%

Results for CCN1CCN(c2cc(C)c3cc(NC(=O)/C=C/c4ccc(C)cc4)ccc3n2)CC1 ?
Tau ThT inhib: 4.47µM*; Tau fluor cs: 14.1µM*[quencher]; TR SRC2 fluor cs: -2.9%; TRb-SRC2 inh: 8.1%; Tau fibril FP: 10.4%

Results for CN=c1nc(-c2ccccc2)n(-c2ccccc2)s1 ?
Tau ThT inhib: 22.4µM*; Tau fluor cs: -16.2%; TR SRC2 fluor cs: 2.2%; TRb-SRC2 inh: 3.3%; Tau fibril FP: inconclusive

Results for COc1ccccc1CC(=O)Nc1ccc2nc(N3CCC(C)CC3)cc(C)c2c1 ?
Tau ThT inhib: -6.8%; Tau fluor cs: inconclusive; TR SRC2 fluor cs: 10.4%; TRb-SRC2 inh: -7.6%; Tau fibril FP: -2.8%

How did CCOC(=O)OCC1OC(C#Cc2ccc(F)cc2F)C=CC1OC(=O)OCC (stereo unspecified) do in these assays?
Tau ThT inhib: -11.3%[11.5 µM]; Tau fluor cs: -7.4%[11.6 µM]; TR SRC2 fluor cs: -1.2%[11.2 µM]; TRb-SRC2 inh: 1.5%[11.2 µM]; Tau fibril FP: -6.1%[11.6 µM]

Results for CCN1C(=O)[C@H]2[C@H]3[C@H](O)[C@H](O)C/C(=N/O[C@@H](C)c4cc(-c5c(C)cc(C)cc5C)no4)[C@@H]3CC[C@@H]2C1=O ?
Tau ThT inhib: -5.1%[11.5 µM]; Tau fluor cs: 0.3%[11.6 µM]; TR SRC2 fluor cs: -3.2%[11.2 µM]; TRb-SRC2 inh: 4.4%[11.2 µM]; Tau fibril FP: 3.4%[11.6 µM]

How did O=C(NNc1nc2c(F)cccc2s1)c1ccc(F)cc1 do in these assays?
Tau ThT inhib: -11.1%; Tau fluor cs: -3.4%; TR SRC2 fluor cs: -2.7%; TRb-SRC2 inh: -6.3%; Tau fibril FP: 3.3%

What do the screens show for `C(=C\c1nccc2c1[nH]c1ccccc12)/c1ccccc1`?
Tau ThT inhib: inconclusive; Tau fluor cs: 20µM*[quencher]; TR SRC2 fluor cs: -3.4%; TRb-SRC2 inh: 8.7%; Tau fibril FP: -19.1%

What do the screens show for `O=C(CCc1ccccc1)Nc1nc2c(F)cc(F)cc2s1`?
Tau fluor cs: -10.8%; TR SRC2 fluor cs: -1.0%; TRb-SRC2 inh: -1.5%; Tau fibril FP: -8.0%

Results for COC(=O)CC1Oc2ccc(C)cc2-n2cc(-c3ccc(C)cc3)nc21 (stereo unspecified) ?
Tau ThT inhib: inconclusive; Tau fluor cs: inconclusive; TR SRC2 fluor cs: -3.2%; TRb-SRC2 inh: -1.9%; Tau fibril FP: inconclusive

Results for CCC(=O)N1CCN(c2ccc(NC(=O)c3cc4ccccc4o3)cc2)CC1 ?
Tau ThT inhib: 2.82µM*; Tau fluor cs: inconclusive; TR SRC2 fluor cs: -6.5%; TRb-SRC2 inh: -9.9%; Tau fibril FP: 2.2%

How did COc1cc(C(c2c(C)[nH][nH]c2=O)c2c(C)[nH][nH]c2=O)ccc1OC(=O)c1cccc([N+](=O)[O-])c1 do in these assays?
Tau ThT inhib: inconclusive; Tau fluor cs: inconclusive; TR SRC2 fluor cs: -2.4%; TRb-SRC2 inh: inconclusive; Tau fibril FP: -1.4%

How did COc1ccc(-c2cc(C(F)(F)F)nc(SCC(=O)N3CCCCC3)n2)cc1 do in these assays?
Tau ThT inhib: 3.7%; Tau fluor cs: -1.6%; TR SRC2 fluor cs: 5.5%; TRb-SRC2 inh: -2.8%; Tau fibril FP: -9.3%

How did O=C(N/N=C/c1ccc(OC(=O)c2ccccc2)c([N+](=O)[O-])c1)c1ccc(O)cc1 do in these assays?
Tau ThT inhib: 8.91µM*; Tau fluor cs: inconclusive; TR SRC2 fluor cs: -13.7%; TRb-SRC2 inh: -8.3%; Tau fibril FP: -11.9%

Results for CCCCOc1ccc(C(=O)CCN2CCOCC2)cc1 ?
Tau ThT inhib: inconclusive; Tau fluor cs: -10.3%; TR SRC2 fluor cs: -4.2%; TRb-SRC2 inh: 5.62µM*; Tau fibril FP: inconclusive

How did COc1ccc(NC(=O)c2c(Nc3ccccc3)sc(C(=O)c3ccc(F)cc3)c2N)cc1 do in these assays?
Tau ThT inhib: 11.2µM*; Tau fluor cs: inconclusive; TR SRC2 fluor cs: -0.6%; TRb-SRC2 inh: -17.3%; Tau fibril FP: 3.0%

What do the screens show for `COC(=O)C/C=C\[C@@H](C)[C@@H](/C=N\O[C@@H]1O[C@H](COC(C)=O)[C@H](OC(C)=O)[C@H](OC(C)=O)[C@H]1OC(C)=O)OC`?
Tau ThT inhib: -4.3%[11.5 µM]; Tau fluor cs: -6.0%[11.6 µM]; TR SRC2 fluor cs: -1.5%[11.2 µM]; TRb-SRC2 inh: 3.4%[11.2 µM]; Tau fibril FP: -1.8%[11.6 µM]

What do the screens show for `O=[N+]([O-])c1cc(C(F)(F)F)ccc1NCCNC(=S)Nc1ccc(Cl)cc1`?
Tau ThT inhib: 11.2µM*; Tau fluor cs: 7.08µM*[quencher]; TR SRC2 fluor cs: -2.7%; TRb-SRC2 inh: 1.5%; Tau fibril FP: 20µM*

Results for COc1cccc(NS(=O)(=O)c2ccc3[nH]cc(C(=O)NCCc4ccccc4)c(=O)c3c2)c1 ?
Tau ThT inhib: -7.2%; Tau fluor cs: inconclusive; TR SRC2 fluor cs: -0.8%; TRb-SRC2 inh: -5.6%; Tau fibril FP: inconclusive
